This is a sample that favours compounds with a hit; in the whole collection about 1.2% have one here.
ABCB6 inh 2 = ABCB6 transporter inhibitors, primary screen, K562-ABCB6 cells, flow cytometry, MLPCN library; K562-ABCB6 porphyrin accumulation, 1 h; stronger effect = lower value; fluorescence ratio to DMSO, % at 10 µM; 0.19% of 360,000 active; ATP-binding cassette sub-family B member 6 (Homo sapiens), Q9NP58; AID 602162, 2011;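 active = fluorescence ratio to DMSO below 75%, the collection mean minus 3 SD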;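 note: signal is porphyrin accumulated inside mitochondria; 100% equals median channel fluorescence of DMSO control wells; lower ratio means ABCB6 inhibition with less porphyrin fluorescence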
SKN-1 inh = suppressors of acrylamide-induced Pgst-4::GFP reporter in worms, primary screen, SKN-1 inhibitor project, whole organism, uHTS, GFP/RFP fluorescence ratio, strain VP596; C. elegans VP596 Pgst-4::GFP/RFP ratio, 24 h; AID 624304, 2012; inhibition, % at 21.8 µM; 0.49% of 360,000 active;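 active = interference check ratio from 0.5 to 1.5 plus GFP to RFP signal ratio inhibition reaching or exceeding a fixed threshold, cut at about 30% in these data, passing the limit was not always enough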
Platelet DG rel = inhibitors of platelet dense granule secretion, primary screen, cell-based, MLPCN, human platelets. human platelet-rich plasma, SFLLRN dense granule ATP release, luminescence. inhibition, %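 (compounds screened at 7.5 µM in platelet-rich plasma)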. 0.22% of 300,000 active;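 active = mean replicate score, as percent of positive control, at or above 50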
CR mimetic SO = reduction of superoxide in aged yeast, primary screen, HTS | S. cerevisiae aged cells, superoxide DHE fluorescence; stronger effect = lower value | superoxide response (% of plate mean), % at 10 µM | 0.18% of 330,000 active | AID 2690, 2010;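 active = superoxide response under a set limit, about three screen SD below normal, cut at about 65% in these data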;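 note: yeast aged for seven days with compound at 30 °C before DHE staining; 100% = average MFI of all compound-treated wells on the plate with controls excluded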
VLA-4 inh = inhibition in human VLA-4 binding assay, primary screen, VLA-4 allosteric modulator project, MLPCN library, flow cytometry, VLA-4 expressing cells; 0.2% of 330,000 active; ligand binding flow cytometry; Integrin alpha-4 (Homo sapiens), P13612; inhibition, % (about 7 µM as worked out from the volumes in the protocol); in the data active = inhibition above about 50%
Starred values were filed as active, the others as inactive; . = not tested or not shown.

SMILES	ABCB6 inh 2	SKN-1 inh	Platelet DG rel	CR mimetic SO	VLA-4 inh
C[C@@H]1COc2cccc(N3CCSCC3)c2S(=O)(=O)N1	97	-24	.	.	.
CC(=O)Oc1c(S(=O)(=O)c2ccccc2)c(C)nn1C(C)(C)C	91	0	1	107	26
O=C1Nc2ccccc2C(O)(C(=O)NCc2ccco2)N1c1ccc(Cl)c(Cl)c1 (stereo unspecified)	92	42*	-11	93	0
COc1ccc(-c2nc(N)ncc2-c2ccccc2)c(O)c1	96	-9	2	110	19
CCOc1ccc(OCc2ccc(C(=O)NCc3cccnc3)o2)cc1	94	25	70*	95	2
CC(C)N1CCCC(C)(C(=O)Nc2cccc(Oc3ccccc3)c2)C1 (stereo unspecified)	97	4	.	.	.
CCOC(=O)c1sc(N2C(=O)C(O)=C(C(=O)c3ccc(C)o3)C2c2ccc(OC)c(OC)c2)nc1C (stereo unspecified)	102	5	-3	93	5
Clc1ccc(Cn2cc(Br)cn2)cc1Cl	106	47*	-6	111	9
O=C1c2ccccc2C(c2nnnn2-c2ccc3c(c2)OCCO3)N1C1CC1 (stereo unspecified)	98	0	.	.	.
Cc1cc(N2CCCC2)ccc1/C=C1\NC(=S)N(C)C1=O	250	43*	8	81	-83
c1ccc(CNc2ncnc3c2cnn3-c2ccccc2)cc1	94	-17	1	100	15
Clc1ccc(-c2csc(N/N=C/c3ccco3)n2)cc1	95	91*	6	88	0
COc1cccc(-c2cnc(C(O)c3ccc(Cl)cc3C)[nH]2)c1 (stereo unspecified)	101	0	.	.	.
Cc1ccccc1Cc1c(C)nc2nc(SCC(=O)NCc3ccco3)nn2c1C	94	-12	1	106	9
CCOc1ccc(-n2c(C)nc3cc(C(=O)NCc4ccco4)ccc32)cc1	97	19	13	105	3
COc1ccc(CCNC(=O)c2ccc(OCC(=O)N3CCOCC3)c(OC)c2)cc1	100	12	-2	100	-7
COc1ccc(CCC(=O)OCC(=O)NCc2ccc3c(c2)OCO3)cc1	95	17	.	79	10
C#CCN1CCc2onc(-c3ccc(Br)cc3)c2C1=O	.	6	.	.	.
O=C(CN1CCN(c2ccccc2)CC1)Nc1cccc(C(F)(F)F)c1	103	5	-9	110	12
CCSc1nc(=S)cc(C)[nH]1	91	0	-2	59*	24
CCOc1ccc(/C=N/NC(=O)c2ccoc2C)cc1OC	96	-7	50*	109	0
CCOC(=O)c1c(C)[nH]c(C(=O)COC(=O)c2oc3ccc(OC)cc3c2C)c1C	92	37*	6	81	4
O=[N+]([O-])c1ccc(COc2ccc(CN3CCCCC3)cc2)cc1	95	40*	.	.	.
Nc1ccc(O)cc1C(=O)OCC(=O)C12CC3CC(CC(C3)C1)C2	95	45*	.	89	3
CCn1c(SCCC(=O)O)nnc1-c1cccnc1	97	-5	1	90	2
SMILES	ABCB6 inh 2	SKN-1 inh	Platelet DG rel	CR mimetic SO	VLA-4 inh
CCOC(=O)c1ccc(Nc2cc(C)nc3ncnn23)cc1	100	-12	4	100	-7
COc1ccc2c3c(cccc13)OC2=O	97	6	-2	102	-1
COc1cc(-c2nc(-c3ccc(Br)o3)no2)cc(OC)c1OC	93	5	30	110	2
CCOC(=O)[C@]12CCC=C1N(Cc1ccccc1)C(=O)[C@H](CC(=O)NCc1cccc(C(F)(F)F)c1)C2	93	25	.	.	.
S=P(c1ccc(N2CCOCC2)cc1N1CCOCC1)(N1CCOCC1)N1CCOCC1	100	44*	.	.	.
COc1cc(NC(=O)c2ccccc2)c(OC)cc1NC(=O)CSc1[nH]c(=O)cc(C)c1C#N	99	12	71*	86	-8
